Experimental data as given in ChEMBL document CHEMBL3988442, “University of Dundee, Small-Polar-MMV Screening Library” (2021).
Values joined by “and” are separate entries in the source; they are usually repeats but may differ in a detail not shown here. Equal entries are not always repeated. Screen size: about 67,000 compounds; about 40 (0.06%) showed an effect of 50% or more. What follows is part of a selection rich in strong results, with near analogues and random picks from the rest.

Target: T1, Coenzyme A biosynthesis bifunctional protein CoaBC (Mycobacterium tuberculosis (strain ATCC 25618 / H37Rv)) (UniProt P9WNZ1)
T1 sequence (whole entry): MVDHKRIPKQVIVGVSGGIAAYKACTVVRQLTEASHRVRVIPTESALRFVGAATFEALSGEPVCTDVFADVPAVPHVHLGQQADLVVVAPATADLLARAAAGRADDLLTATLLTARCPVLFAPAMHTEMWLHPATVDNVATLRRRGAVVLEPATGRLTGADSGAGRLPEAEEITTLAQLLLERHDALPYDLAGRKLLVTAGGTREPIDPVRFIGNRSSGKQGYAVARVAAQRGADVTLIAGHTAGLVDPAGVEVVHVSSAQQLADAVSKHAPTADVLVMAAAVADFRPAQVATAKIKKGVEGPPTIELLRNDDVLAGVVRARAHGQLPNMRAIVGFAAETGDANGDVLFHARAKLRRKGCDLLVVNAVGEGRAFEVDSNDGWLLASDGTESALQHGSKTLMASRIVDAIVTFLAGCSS
Assay: Biomol Green assay for MtCoaBC inhibitor, OD650 read
Type: functional
Set-up: scale not given: in the data most compounds retested in dose-response had high values
Conditions: 30 µM

| SMILES | Percent Effect |
| --- | --- |
| CN1CCCCC1c1cncc(N2CCC(O)CC2)n1 (stereo not drawn) | -0.526% |
| O=C1CC[C@H]2CN(c3ncc(F)cn3)CC[C@H]2N1CCc1c[nH]cn1 | -3.02% |
| Cc1cnc(N2C[C@H]3CCN(CC4CC4)C[C@@H]3C2)nc1 | -28.5% |
| Cc1ccc2[nH]c(CO[C@H]3CN(C(=O)C4CC4)C[C@H]3F)nc2c1 | 5.96% |
| COc1cc(N2CCC[C@]3(C(=O)O)CN(C(C)C)C[C@@H]3C2)ncn1 | -10.7% |
| Cn1cc(C(=O)N2CC[C@@]3(O)CCN(C4CCCCC4)C[C@H]3C2)cn1 | 0.467% |
| Cc1cn[nH]c1C1COCCN1Cc1ccsc1 (stereo not drawn) | -1.45% |
| CC(C)N(Cc1ccc(Cl)c(Cl)c1)C(=O)CCn1cncn1 | 5.9% |
| CC(C)(C)OC(=O)NCC(=O)NCc1ccc(Cl)s1 | 7.73% |
| COc1ccc(CN2C[C@H]3CCC[C@@H](CN(C)C4CC4)[C@H]3C2)cn1 | -25.8% |
| O=C(c1ccc[nH]1)N1C[C@H]2CN(Cc3cccc(F)c3)C(=O)[C@H]2C1 | 8.74% |
| CC(C)OC(=O)N1C[C@H]2CC[C@@H]1CN(Cc1cccnc1)C2 | 5.14% |
| CN1[C@H](Cn2cccn2)C[C@@H]2CN(Cc3cccs3)CC[C@@H]21 | 5.67% |
| Cc1ccc(NS(=O)(=O)c2cnn(-c3ccccc3)c2)c(C(=O)O)c1 | 64.4% and 43.6% |
| Cc1cccc(CN2C[C@@H]3OCCN(C)[C@@H]3C2)n1 | 4.44% |
| Cc1nnc(N2C[C@H](Oc3ccccn3)[C@H]3OCCC[C@H]32)s1 | 4.91% |
| Cc1nc(-c2ccc(CC(=O)N3CCN(C(=O)C4CC4)CC3)cc2)cs1 | -8.67% |
| Cc1occc1C(=O)N1C[C@H]2CCCC(OCc3cccnc3)[C@H]2C1 (stereo partly drawn) | 7.49% |
| COc1ccc(NC2(C(=O)N3CCn4cncc4C3)CCCC2)cc1 | 8.96% |
| COCCNC(=O)C[C@@H]1COC[C@H]2CN(CC3CCOCC3)C[C@@H]12 | -2.48% |
| O=C(NC1CC1)[C@@H]1CCO[C@@H]2CCN(C3CCCC3)C[C@H]21 | 7.17% |
| CN1C(Cn2cccn2)C[C@@H]2CN(Cc3ccccn3)CC[C@@H]21 (stereo partly drawn) | -8.3% |

| SMILES | Percent Effect |
| --- | --- |
| COCCNC(=O)[C@H]1CN(Cc2sccc2C)C[C@H]2OCC[C@@H]12 | 2.59% |
| Cc1ccc(N2CC[C@@]3(O)CCN(S(C)(=O)=O)C[C@H]3C2)nn1 | -0.123% |
| Cc1ccc(NC2(C(=O)N3CCn4cncc4C3)CCCCC2)cc1C | 4.82% |
| CCc1cnc(N2C[C@H]3CN(Cc4ccc(OC)cc4)C(=O)[C@H]3C2)nc1 | -3.75% |
| Cc1ccc(CN2CCC3(CC2)CC3CN(C)Cc2cccnc2)o1 (stereo not drawn) | -31.5% |
| CC(=O)c1cccc(NS(=O)(=O)c2cc(C)c(C(=O)O)s2)c1 | -3% |
| Cc1ccsc1CN1C[C@@H]2COC[C@]2(CNC(=O)c2ccco2)C1 | 2.1% |
| c1csc(CN2CCO[C@H]3[C@H](OCCN4CCCC4)CC[C@@H]32)n1 | 5.46% |
| Cn1cc(N2C[C@@H]3CN(Cc4ccoc4)C[C@@H]3C2=O)cn1 | -6.36% |
| CC(C)CCN1C[C@H]2C[C@H](C(=O)N3CCCC3)[C@@H](C1)O2 | 1.46% |
| Cc1noc(C)c1C(=O)N1CC[C@H]2C[C@@H](c3ccncn3)O[C@@H]2C1 | -0.386% |
| O=C(NC1CCN(C2CC2)C1)c1cn(-c2ccc(F)cc2)nn1 (stereo not drawn) | -3.95% |
| CC1=N[C@@]2(CC[C@@H]3CN(C(=O)NCc4ccccc4C)C[C@@H]32)C(=O)N1 | 0.609% |
| Cc1cccc(CN2CC[C@H]3[C@H]2CCN3Cc2cnn(C)c2)n1 | -4.59% |
| Cc1ccc(N2CC[C@H]3OCC[C@@]3(C(=O)N(C)C)C2)nn1 | 2.24% |
| C[C@H]1C[C@H]2CN(C(=O)c3ccncn3)CC[C@@H]2O1 | 3.76% |
| COc1cccc(CC(=O)N2CC[C@H]3[C@@H]2CCC(=O)N3C)c1 | -4.44% |
| CCOCCN1CCN(CCc2ccc3c(c2)CCO3)CC1 | -14.1% |
| c1cnc(N2CCO[C@H]3[C@H](OCC4CCOCC4)CC[C@@H]32)nc1 | 1.73% |
| Cc1ccc(NS(=O)(=O)c2cnn(Cc3ccccc3)c2)c(C(=O)O)c1 | 0.726% |
| CCc1nc2n(n1)CC(NCc1cc(OC)c3c(c1)OCO3)CC2 (stereo not drawn) | -7.88% |
| CO[C@@H]1CN(Cc2scnc2C)[C@@H]2CCCO[C@@H]21 | -51.5% |

| SMILES | Percent Effect |
| --- | --- |
| Cc1cc(NC(=O)C2CCN(c3nnc(C)c(C)c3C#N)CC2)no1 | 2.42% |
| O=C(COC[C@@H]1CC[C@H]2[C@H](CCN2Cc2ccco2)O1)N1CCCC1 | 9.53% |
| CN(C)c1ncc(C(=O)N2C[C@H]3C[C@H](Oc4ccccc4)C[C@H]3C2)cn1 | 12.4% |
| Cc1ccc(CN2CC[C@H]3OCC[C@@H](C(=O)NC4CC4)[C@@H]3C2)o1 | 3.34% |
| CC(C)C(NC(=O)NCC1CC1)c1nnc2n1CCC2 (stereo not drawn) | -0.508% |
| O=C(NC1CCC1)[C@@H]1C[C@@H]2CCN(Cc3ccncc3)C[C@H]2O1 | 4.7% |
| c1cc(COC[C@@]23CCC[C@@H]2CN(C2CCOCC2)C3)ccn1 | 6.42% |
| COCCC(=O)NC[C@H]1CC[C@H](C(c2ccccn2)N(C)C)CC1 (stereo partly drawn) | -1.84% |
| CC(C)c1nc(C(=O)N2C[C@H]3CC[C@@H]2CN(C2CCOCC2)C3)cs1 | 5.66% |
| COc1cccc(CN2C[C@H]3CC[C@H]2C3)c1OCCN1CCOCC1 | 4.29% |
| CN(Cc1nnc2n1CCC2)S(=O)(=O)c1cc(Br)ccc1Br | 3.23% |
| O=S(=O)(CCCn1cncn1)Cc1ccc(F)cc1Cl | 96.3% and 94.5% |
| Cc1cc(CN2C[C@@H]3CCCO[C@@H]3[C@H](N(C)C(C)C)C2)no1 | 9.94% |
| O=C(c1ccco1)N1CC[C@@H]2[C@H]1CCC(=O)N2c1ccccc1 | 3.58% |
| COc1cnc(N2CCN(C)CC2)nc1-c1ccnn1C | 5.52% |
| CNC(=O)[C@H]1C[C@@H]2CN(Cc3cccnc3OC)C[C@@H]2N1C(C)C | 1.06% |
| CN(C)CCN1CCO[C@H]2CN(C(=O)c3ccsc3)C[C@H]21 | 0.976% |
| Cc1cccc(CN2C[C@H]3CCC[C@@]3(COCc3csc(C)n3)C2)n1 | 3.06% |
| O=C1COC2(CCN(Cc3ccoc3)CC2)CN1CCn1cccn1 | -3.75% |
| CC1CCN(C(=O)[C@@H]2CC[C@@H]3[C@@H](CCN3c3ncc(F)cn3)O2)CC1 | -4.84% |
| CCOC(=O)[C@]12CCCN(Cc3ccco3)C[C@H]1CN(CCN(C)C)C2 | 3.17% |
| O=C(NCC1CC1)[C@@H]1CCO[C@@H]2CCN(c3ncccn3)C[C@@H]21 | 0.323% |

| SMILES | Percent Effect |
| --- | --- |
| CC(C)N1[C@H](Cn2cncn2)C[C@@H]2CN(Cc3nccn3C)CC[C@@H]21 | 4.19% |
| Cc1nc(-c2ccc(CC(=O)N3CCNC(=O)C3)cc2)cs1 | -8.27% |
| CN1C[C@@H](F)[C@@H](OCc2nc3ccc(C#N)cc3[nH]2)C1 | 8.8% |
| O=C(NCCc1cccs1)[C@H]1CO[C@H]2CCN(C3CCC3)C[C@H]2C1 | 6.17% |
| CC(C)CC(NC(=O)c1ccco1)c1nc2cccnc2n1C (stereo not drawn) | -9.45% |
| CCCS(=O)(=O)N1C[C@@H]2CN(Cc3cnn(C)c3)CCO[C@@H]2C1 | 4% |
| CCC1=N[C@@]2(CC[C@@H]3CN(S(=O)(=O)CC)C[C@@H]32)C(=O)N1CC(C)C | 2.92% |
| O=C(COCCOc1ccccc1)NC1CCN(C(=O)C2CC2)CC1 | -27.3% |
| Cc1cccc(C(=O)N2CCCC(c3noc(C)n3)C2)n1 (stereo not drawn) | -20.7% |
| Cc1ccc(-n2c(COCC(=O)O)nc3c(C)cccc32)nc1 | 5.78% |
| CC(=O)N1[C@H](Cn2cncn2)C[C@@H]2CN(c3ccc(C)nn3)CC[C@@H]21 | 6.82% |
| CC(C)(C)N1CCCN(C(=O)c2csc(S(N)(=O)=O)c2)CC1 | -6.17% |
| CN(C)C(=O)CN1C[C@@H]2CC[C@H](C1)N(C/C=C/c1ccc(F)cc1)C2 | -5.7% |
| O=C([C@@H]1C[C@@H]2CCN(c3cccc(F)c3)C[C@H]2O1)N1CCCC1 | -8.02% |
| O=C1CC(c2ccc(O)cc2)c2sc(C(=O)O)c(-c3ccccc3)c2N1 (stereo not drawn) | 1.28% |
| Cn1nc(-c2cccs2)cc1[C@H]1CN2CC[C@H]1C[C@@H]2CN | -39.9% |
| CCC1(CNC(=O)NC(c2nnc3n2CCC3)C(C)C)CCC1 (stereo not drawn) | -3.55% |
| CN(Cc1nnc2n1CCC2)S(=O)(=O)c1ccc(Br)cc1Cl | -1.49% |
| CN(Cc1ccccn1)C(=O)[C@H]1CO[C@H]2CCN(CC3CC3)C[C@H]2C1 | 1.98% |
| COc1cccc(S(=O)(=O)N2CCN(C)[C@@H]3CS(=O)(=O)C[C@@H]32)c1 | -2.92% |
| O=S(=O)(CCCn1cncn1)Cc1cccc(F)c1 | 3.23% |
| Cn1cc(CN2C[C@H]3CCC[C@@H](CNc4ncccn4)[C@H]3C2)cn1 | -2.24% |

| SMILES | Percent Effect |
| --- | --- |
| CN(C)C(C(=O)N1CCC(CCO)CC1)c1ccccc1F (stereo not drawn) | 10.1% |
| Cc1cc(S(=O)(=O)Nc2cccc(I)c2)sc1C(=O)O | 2.58% |
| c1cnn([C@@H]2CN(Cc3nccs3)[C@@H]3CCCO[C@@H]32)c1 | 2.08% |
| COc1cc(CNC2CCc3nc(C)nn3C2)cc2c1OCCO2 (stereo not drawn) | -5.17% |
| COCCC(Cc1cccc(Br)c1)C(N)=O (stereo not drawn) | 4.72% |
| CCOCC1CCN(C(=O)C(c2c(F)cccc2F)N(C)C)CC1 (stereo not drawn) | -0.163% |
| Cc1nc(C2CCCN(C(=O)c3cc(Cl)c[nH]3)C2)no1 (stereo not drawn) | 2.57% |
| COCCN1CCC2(CC1)CN(CCn1cccn1)C(=O)CO2 | -1.25% |
| CC(NC(=O)CN1CCCC1=O)c1ccc(Cl)s1 (stereo not drawn) | -0.806% |
| Cc1cc(N2CCC(O)CC2)nc(C)n1 | 11.1% |
| CCCc1cc(C(=O)N2C[C@H]3CC=C(C)C[C@H]3C2)ccn1 | 2.3% |
| O=C1NCCO[C@H]2CN(C(=O)c3cccs3)CC[C@@H]12 | 2.96% |
| CCN1C[C@H]2CCN(C(=O)NC)CC[C@H]2S1(=O)=O | 8.02% |
| CC(C)CN1CC[C@@H]2[C@@H]1CCN2S(=O)(=O)c1cn(C)cn1 | 4.68% |
| COCc1nc2cc(NCc3cc[nH]n3)ccc2o1 | 10.3% |
| CN(Cc1cccnc1)C1COC2(CCN(Cc3nccs3)CC2)C1 (stereo not drawn) | 1.85% |
| CCOCC1CN(C(=O)N2CCCC2)Cc2cnn(C)c21 (stereo not drawn) | -2.1% |
| CNC(=O)N1CC[C@@H]2CN(Cc3cccc(Cl)c3)S(=O)(=O)[C@@H]2CC1 | 6.19% |
| Cc1ccc(N2C[C@H]3CCC[C@@H](CN4CCOCC4)[C@H]3C2)nn1 | 4.17% |
| CN(Cc1cnccn1)C(=O)[C@@]12CNC[C@@H]1CN(Cc1ccccc1)C2 | 2.15% |
